Here are results for 29 compounds from PubChem BioAssay (NCATS).

Experiment [1] deals with Calcium and integrin-binding protein 1 (Homo sapiens) (UniProt Q99828). The experiment is described as follows: Primary qHTS for Identification of Calcium Integrin Binding Protein 1 (CIB1) Competitor (AID 1508620).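 Note: GST tagged CIB1 binding a fluorescein labelled alphaIIb integrin peptide tracer; top concentration of the series differs between compounds.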 In outline:
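CIB1-GST (1 uM final) and compound incubated 15 min at room temperature before adding FITC-alphaIIb peptide tracer (100 nM final). Competition for binding read by fluorescence polarization (ex 480, em 540) after another 15 min at room temperature.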

Experiment [2] in a line: Primary qHTS for small molecule stabilizers of the endoplasmic reticulum resident proteome: Secreted ER Calcium Modulated Protein (SERCaMP) assay (AID 1508630). The gist of the method: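 The SH-SY5Y reporter protocol was run at 3 concentrations up to 38.3 uM (primary) or 11 concentrations (follow-up): 16 h compound, 100 nM thapsigargin for 4 h, then extracellular luciferase luminescence.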

A short description of experiment [3]: A High-Content qHTS Against Drug Library for the Identification of Small Molecules that Inhibit DYT1 Early Onset Primary Dystonia-Associated Cell Pathology (AID 1645839; calls by dose curve; note: potency is the fitted concentration of half-maximal effect). The gist of the method:
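High-content imaging quantified EGFP-TorsinA mislocalization in HEK293-derived cells inducibly expressing DYT1 mutant torsinA, after 48 h exposure to compound given together with tetracycline induction. Cell count served as a toxicity channel alongside %pathology.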
(In qHTS, concentration-response curves come from the screen itself.)

The target in experiment [4] is Cytochrome P450 2D6 (Homo sapiens) (UniProt P10635). The experiment is described as follows: Cytochrome P450 family 2 subfamily D member 6 (CYP2D6) small molecule antagonists: luciferase biochemical (cell-free) qHTS assay (AID 1645840; active = well fitted curve in the direction sought with a large enough effect in the repeat runs; an effect the other way counts as inactive or inconclusive; note: nearly all actives have a fitted effect of over 55% in size; note: potency is the fitted concentration of half-maximal effect; for activity change, negative = inhibition: series mostly up to about 57 µM). In outline: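 P450-Glo CYP2D6 system: proluciferin substrate converted by enzyme to luciferin, read by luminescence proportional to activity. Enzyme-substrate mix with compound 10 min at room temperature, then NADPH regeneration 1 h before detection reagent.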
Sequence of Cytochrome P450 2D6 (Homo sapiens) (P10635 whole entry, looked up): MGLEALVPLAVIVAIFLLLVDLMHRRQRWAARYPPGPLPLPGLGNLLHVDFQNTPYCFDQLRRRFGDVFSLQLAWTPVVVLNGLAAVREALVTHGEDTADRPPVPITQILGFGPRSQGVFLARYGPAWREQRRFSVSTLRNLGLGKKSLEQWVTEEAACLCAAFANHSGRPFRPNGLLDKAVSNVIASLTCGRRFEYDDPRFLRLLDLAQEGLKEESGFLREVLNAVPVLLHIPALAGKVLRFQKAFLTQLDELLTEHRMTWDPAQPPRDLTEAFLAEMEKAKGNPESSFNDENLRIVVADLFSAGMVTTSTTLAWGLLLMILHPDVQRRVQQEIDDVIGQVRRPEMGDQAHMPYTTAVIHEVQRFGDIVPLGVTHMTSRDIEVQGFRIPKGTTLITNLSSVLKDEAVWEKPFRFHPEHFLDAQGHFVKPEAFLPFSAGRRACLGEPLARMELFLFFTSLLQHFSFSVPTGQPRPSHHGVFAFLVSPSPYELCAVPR

Experiment [5] addresses Cytochrome P450 2C9 (Homo sapiens) (UniProt P11712). Kind of experiment: Cytochrome P450 family 2 subfamily C member 9 (CYP2C9) small molecule antagonists: luciferase biochemical (cell-free) qHTS assay (AID 1645842; active = well fitted curve in the direction sought with a large enough effect in the repeat runs; an effect the other way counts as inactive or inconclusive; note: nearly all actives have a fitted effect of over 55% in size; note: potency is the fitted concentration of half-maximal effect; for activity change, negative = inhibition: series mostly up to about 57 µM). The gist of the method: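 P450-Glo CYP2C9 system: proluciferin substrate with enzyme in mix containing 0.4% BSA, 10 min at room temperature, then NADPH regeneration solution added and incubated 1 h at 37C. Detection reagent stopped reaction; luminescence read after 20 min as RLU.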

Experiment [6] has as its target Cytochrome P450 3A4 (Homo sapiens) (UniProt P08684). Kind of experiment: Cytochrome P450 family 3 subfamily A member 4 (CYP3A4) small molecule antagonists: luciferase qHTS assay (AID 1645841; active = well fitted curve in the direction sought with a large enough effect in the repeat runs; an effect the other way counts as inactive or inconclusive; note: potency is the fitted concentration of half-maximal effect; nearly all actives have a fitted effect of over 45% in size). The gist of the method:
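Luminescent CYP3A4 activity readout: compounds plus enzyme-substrate mix 10 min at room temperature, reaction started with NADPH regenerating system for 1 h, stopped with detection reagent, read after 20 min. Ketoconazole served as control.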

Inconclusive results are not listed. Where a call stands in place of a potency, no number is given. Values without a mark were called inactive. Calls of active or inactive are those of the source. Unless noted, calls come from the whole dose curve; as a rule, active = well fitted curve in the direction sought with a large enough effect; inconclusive = small, poorly fitted or top-dose-only effect, or another doubt; inactive = no such curve, though single readings can be large; an effect the other way counts as inactive or inconclusive.

Sequence of Calcium and integrin-binding protein 1 (Homo sapiens) (Q99828 whole entry, looked up): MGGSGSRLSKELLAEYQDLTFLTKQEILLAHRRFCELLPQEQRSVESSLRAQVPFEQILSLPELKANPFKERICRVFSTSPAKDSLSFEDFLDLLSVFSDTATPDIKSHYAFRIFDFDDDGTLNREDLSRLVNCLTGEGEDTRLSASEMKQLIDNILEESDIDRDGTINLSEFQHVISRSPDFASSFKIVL
Sequence of Cytochrome P450 2C9 (Homo sapiens) (P11712 whole entry, looked up): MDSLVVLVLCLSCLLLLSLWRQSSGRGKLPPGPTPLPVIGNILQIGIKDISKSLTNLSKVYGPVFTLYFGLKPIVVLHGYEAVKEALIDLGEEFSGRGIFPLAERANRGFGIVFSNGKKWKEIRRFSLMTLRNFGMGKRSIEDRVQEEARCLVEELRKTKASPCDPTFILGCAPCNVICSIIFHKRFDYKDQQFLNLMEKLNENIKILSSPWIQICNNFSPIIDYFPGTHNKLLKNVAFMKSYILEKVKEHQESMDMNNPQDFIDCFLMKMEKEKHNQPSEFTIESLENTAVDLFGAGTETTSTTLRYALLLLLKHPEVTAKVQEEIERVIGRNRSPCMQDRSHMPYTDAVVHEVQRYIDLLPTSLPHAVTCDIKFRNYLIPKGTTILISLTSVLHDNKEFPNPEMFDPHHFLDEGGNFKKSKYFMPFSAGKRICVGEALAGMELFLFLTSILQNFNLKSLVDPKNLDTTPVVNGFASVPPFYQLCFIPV
Sequence of Cytochrome P450 3A4 (Homo sapiens) (P08684 whole entry, looked up): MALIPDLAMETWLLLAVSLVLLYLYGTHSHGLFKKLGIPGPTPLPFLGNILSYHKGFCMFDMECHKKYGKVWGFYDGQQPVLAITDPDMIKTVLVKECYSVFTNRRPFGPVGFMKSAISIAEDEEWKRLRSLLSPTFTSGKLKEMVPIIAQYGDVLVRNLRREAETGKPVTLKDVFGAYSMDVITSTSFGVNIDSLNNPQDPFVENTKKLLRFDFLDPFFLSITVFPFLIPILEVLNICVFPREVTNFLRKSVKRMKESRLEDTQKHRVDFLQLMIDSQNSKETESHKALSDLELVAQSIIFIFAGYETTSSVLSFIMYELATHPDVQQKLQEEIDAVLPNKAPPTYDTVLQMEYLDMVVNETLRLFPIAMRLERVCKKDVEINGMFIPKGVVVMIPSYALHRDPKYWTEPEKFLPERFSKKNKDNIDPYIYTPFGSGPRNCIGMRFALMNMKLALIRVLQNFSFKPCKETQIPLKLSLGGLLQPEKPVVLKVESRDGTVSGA

As for `C1CCC(NC2CCCCC2)CC1`, the result in experiment [1] was inactive. Further, the Potency result in experiment [2], in experiment [3] and in experiment [5] was “inactive” throughout. Further, in experiment [4], the Potency was 1.23 µM (active).
On to `CC[C@H]1C=CC=CC[C@@H](C)[C@H](O)[C@@](C)(O)C(=O)[C@@H](C)[C@H](O)[C@@H](C)C(=O)[C@@H](C)[C@H](O)[C@@H](C)C=CC(=O)O[C@@H]2[C@@H](C)[C@H](CC1)O[C@]1(CC[C@H](C)[C@H](C[C@@H](C)O)O1)[C@H]2C`, for which the outcome in experiment [1] was inactive. Besides, in experiment [2], the Potency entry was “inactive”.
Regarding `c1cc2c(cc1[C@H]1OC[C@H]3[C@H]1CO[C@H]3c1ccc3c(c1)OCO3)OCO2`, the outcome in experiment [1] was inactive. Further, in experiment [2], the Potency result was “inactive”.
In the case of `CN[C@@H]1Cc2cccc3[nH]c(=O)n(c23)C1`, the result in experiment [1] was inactive. In addition, the Potency entry in experiment [2] was “inactive”.
As for `CO[C@H]1CCC(O[C@H]2C[C@H]([C@]3(C)CC[C@]4(C[C@H](O)[C@@H](C)[C@@H]([C@@H](C)C=C(C)C(=O)[C@H](C)C[C@H](C)C(=O)O)O4)O3)O[C@]3(O[C@@H]([C@H]4O[C@@](O)(CO)[C@H](C)C[C@H]4C)C[C@H]3C)[C@H]2C)O[C@H]1C` (stereo not given in full), in experiment [1], the result was inactive. For the same compound, in experiment [2], the Potency entry was “inactive”.
For `CC(C)(O)C=CC(=O)[C@](C)(O)[C@H]1[C@H](O)C[C@]2(C)[C@@H]3CC=C4[C@@H](C=C(O)C(=O)C4(C)C)[C@]3(C)C(=O)C[C@@]12C`, the outcome in experiment [1] was inactive. The Potency entry in experiment [2] was “inactive”.
`Cc1c(C(=O)c2cccc3ccccc23)c2cccc3c2n1[C@H](CN1CCOCC1)CO3`: in experiment [1], the result was inactive. In experiment [2], the activity change, negative = inhibition was -12% [at 3.88 µM].
With `COc1ccc(CC2NCCc3cc(OC)c(OC)cc32)cc1OC` (stereo not given), the outcome in experiment [1] was inactive. Moreover, the Potency entry in experiment [2] was “inactive”.
On to `CC(C)N[C@@H]1CCn2c(=O)[nH]c3cccc(c32)[C@@H]1O`, for which the result in experiment [1] was inactive. Besides, the Potency entry in experiment [2] was “inactive”.
As to `N=c1c2c(-c3ccccc3)c(-c3ccccc3)n(Cc3ccccc3)c2ncn1C1CCC(O)CC1` (stereo not given), the result in experiment [1] was inactive. The Potency result in experiment [2] is “inactive”.
With `CCOC(=O)c1c(C(C#N)=CN)c2ccc(Cl)c(Cl)c2n1C`, in experiment [1], the outcome was inactive. In addition, the Potency entry in experiment [2] was “inactive”.
Regarding `C1=C2CCCN[C@H]2[C@@H]2C[C@H]1[C@@H]1CCCCN1C2`, the outcome in experiment [1] was inactive. The Potency entry in experiment [2] is “inactive”.
`CC(N[C@H]1C[C@H]1c1ccccc1)c1ccc2c(c1)OCCO2` (stereo not given in full): the outcome in experiment [1] was inactive. Also, the Potency result in experiment [2] was “inactive”.
As for `Fc1cc(Br)ccc1CBr`, in experiment [1], the outcome was inactive. The Potency entry in experiment [2], in experiment [3], in experiment [4] and in experiment [5] was “inactive” throughout.
In the case of `CCCN(CCC)c1c([N+](=O)[O-])cc(S(N)(=O)=O)cc1[N+](=O)[O-]`, the outcome in experiment [1] was inactive. For the same compound, the Potency entry in experiment [2] was “inactive”. Also, the Potency in experiment [3] is 28.2 µM (active); in experiment [4] it was 29.1 µM (active); in experiment [6], 8.44 µM (active); in experiment [5] it was 3.77 µM (active).
Consider `C=C1C[C@H]2[C@H]3CCC(=O)[C@@]3(C)CC[C@@H]2[C@@]2(C)C=CC(=O)C=C12`, for which the outcome in experiment [1] was inactive. In addition, the Potency entry in experiment [2] is “inactive”.
As to `CCNC(=O)C[C@@H]1N=C(c2ccc(Cl)cc2)c2cc(OC)ccc2-n2c(C)nnc21`, the outcome in experiment [1] was inactive. Further, the Potency result in experiment [2] is “inactive”.
As for `O=C(O)C(Cl)Cl`, the result in experiment [1] was inactive. Further, the Potency entry in experiment [2], in experiment [3], in experiment [4] and in experiment [5] was “inactive” in each case.
Regarding `CC(=Cc1csc(C)n1)[C@@H]1C[C@H]2O[C@@H]2CCC[C@H](C)[C@@H](O)[C@@H](C)C(=O)C(C)(C)[C@@H](O)CC(=O)O1`, the result in experiment [1] was inactive. For the same compound, the Potency entry in experiment [2] is “inactive”.
Turning to `C[C@@H]1CC[C@H]2[C@@H](C)C(=O)O[C@@H]3O[C@@]4(C)CC[C@H]1[C@]32OO4`, the result in experiment [1] was inactive. The Potency result in experiment [2] was “inactive”.
Consider `COC1=CC(C)=C[C@@H](C)[C@@H](O)[C@@H](C)CC(C)=CC=C[C@H](OC)[C@H]([C@@H](C)[C@@H](O)[C@H](C)[C@@]2(O)C[C@@H](O)[C@H](C)[C@@H](C(C)C)O2)OC1=O`, for which the outcome in experiment [1] was inactive. The Potency entry in experiment [2] was “inactive”.
`Cc1cc(O)ccc1Cl`: in experiment [1], the outcome was inactive. Further, the Potency result in experiment [2], in experiment [3], in experiment [4] and in experiment [5] was “inactive” throughout.
Take `O=S(=O)(O)C(F)(F)C(F)(F)C(F)(F)C(F)(F)F`: the outcome in experiment [1] was inactive. For the same compound, the Potency entry in experiment [2], in experiment [3] and in experiment [4] was “inactive” in each case. Moreover, the Potency in experiment [5] was 18.9 µM (active).
Regarding `O=C(O)c1cc(Oc2ccc(C(F)(F)F)cc2Cl)ccc1[N+](=O)[O-]`, in experiment [1], the result was inactive. The Potency entry in experiment [2] and in experiment [3] was “inactive” each time.
Regarding `CCN(CC)C(=O)c1ccc(C2=CC3(CCNCC3)Oc3cccc(O)c32)cc1`, the result in experiment [1] was inactive. Besides, the Potency result in experiment [2] is “inactive”.
Turning to `CC(C)[C@]12O[C@H]1[C@@H]1O[C@]13[C@]1(O[C@H]1C[C@H]1C4=C(CC[C@@]13C)C(=O)OC4)[C@@H]2O`, the result in experiment [1] was inactive. For the same compound, the Potency entry in experiment [2] was “inactive”.
Turning to `CC(=Cc1csc(C)n1)[C@@H]1C[C@H]2O[C@]2(C)CCC[C@H](C)[C@@H](O)[C@@H](C)C(=O)C(C)(C)[C@@H](O)CC(=O)O1`, in experiment [1], the result was inactive. Moreover, the Potency entry in experiment [2] is “inactive”.
Consider `COC(C)(C)CCCC(C)C/C=C/C(C)=C/C(=O)OC(C)C` (stereo not given), for which, in experiment [1], the outcome was inactive. Further, the Potency entry in experiment [2], in experiment [3] and in experiment [4] was “inactive” in each case.
As to `CCNC(=O)CC1N=C(c2ccc(Cl)cc2)c2cc(OC)ccc2-n2c(C)nnc21` (stereo not given), the outcome in experiment [1] was inactive. The Potency result in experiment [2] was “inactive”.
